High-throughput results deposited in PubChem BioAssay by several laboratories.
Cardio protect: myocardial damage modulation in H9c2 cells | H9c2 cardiomyocytes, H2O2 injury protection, ATPLite, 2 h | protection from H2O2 cell death, % at 20 µM | actives 0.63% (n = 360,000) | AID 588492;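 active means compounds giving at least 50% protection of heart cells from peroxide-induced death in the single-dose screen, raw or plate-pattern-corrected value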;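 further: 0% = DMSO wells with peroxide and 100% = DMSO wells without peroxide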
Gli-Sufu antag: blocks Gli-Sufu signaling in a luciferase reporter; Sufu-KO-LIGHT fibroblasts, Gli luciferase reporter luminescence; inhibition, % at 5 µM; actives 0.74% (n = 340,000); AID 588413;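 active means inhibition above about 55%, limit read from the data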;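 further: 0% = DMSO-treated cells and 100% = wells with medium but no cells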
GalR3 antag: blocks the human galanin receptor 3. HEK293 GalR3-CNG cAMP membrane potential fluorescence; galR3 body fused to GalR1 C-terminus. inhibition, % at 3 µM. actives 0.44% (n = 360,000);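 active means inhibition above the screen-wide average plus 3 SD, cut at about 13% in these data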;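 further: forskolin and galanin both at EC90 stimulate the cells; cAMP rise reported by CNG channel membrane potential dye signal; 0% = forskolin plus galanin with DMSO and 100% = forskolin alone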
Target sequence (O60755 1-299 limits assumed): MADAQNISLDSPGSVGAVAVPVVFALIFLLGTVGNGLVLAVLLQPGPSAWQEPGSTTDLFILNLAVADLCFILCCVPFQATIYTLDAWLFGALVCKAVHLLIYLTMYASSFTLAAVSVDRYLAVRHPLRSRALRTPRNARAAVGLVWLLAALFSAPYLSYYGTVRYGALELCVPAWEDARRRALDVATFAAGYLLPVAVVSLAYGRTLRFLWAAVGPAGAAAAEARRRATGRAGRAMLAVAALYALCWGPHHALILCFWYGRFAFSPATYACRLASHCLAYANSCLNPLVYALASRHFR
SMARCA2 activ: increases SMARCA2 function in MMTV reporter cells; MG213 cells, MMTV-luciferase reporter, dexamethasone, overnight; activation, % at 9.1 µM; actives 1% (n = 370,000); in the data active means activation above about 7.8%;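 further: 0% = vehicle wells and 100% = reference activator wells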
COUP-TFII inh: NR2F2 (human) inhibition, primary screen; actives 0.7% (n = 370,000); inhibition, % at 8.6 µM; HEK293T NGFI-A luciferase reporter, luminescence; AID 686940; P24468;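 active means inhibition above a per-plate cutoff, mean inhibition of test wells between control levels plus 3 SD, cut at about 38% in these data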;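 further: cells cotransfected with COUP-TFII expression vector driving the NGFI-A reporter; 0% = median of COUP-TF2 test wells and 100% = reporter-only cells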
FXN GAA850 act: activators of GAA850 frataxin (FXN) promoter; actives 0.56% (n = 360,000); activation, % at 6 µM; HEK293 lucGAA850 FXN promoter luciferase reporter, 24 h; percent of 10 µM SAHA response; AID 540364;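 active means activation above the average of all compounds screened plus 3 SD, cutoff fixed separately per campaign, cut at about 7.5% in these data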;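 further: 0% = DMSO wells and 100% = 10 µM SAHA wells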
Starred values were filed as active, the others as inactive; . = no result given. Shown are actives, neighbours in structure and some others; about 3.4% of the full set was active somewhere.

SMILES	Cardio protect	Gli-Sufu antag	GalR3 antag	SMARCA2 activ	COUP-TFII inh	FXN GAA850 act
Cn1ncnc2c(=O)n(C)c(=O)nc1-2	-20	94*	.	.	.	-17
Cc1nc2ccccc2c(=O)n1/N=C/c1cc(Br)cc(Br)c1O	55*	1	-4	0	-3	2
Cn1cc(P(=S)(c2ccccc2)c2ccccc2)c2ccccc21	.	.	.	.	-17	.
CN(CC1COc2ccccc2O1)c1nc(-c2cccnc2)nc2ccccc12 (stereo not drawn)	90*	18	-4	-1	-2	-1
CC(C)CC(=O)Nc1ccc(S(=O)(=O)N2CC3CC(C2)c2cccc(=O)n2C3)cc1 (stereo not drawn)	2	0	-4	-1	4	0
CC(C)(C)C1(CCO)C(=O)NC(=S)NC1=O	-2	-3	-4	-2	-4	1
O=c1c2ccccc2nc(/C=C/c2ccc(O)c(O)c2)n1-c1ccccc1	56*	-8	7	-3	-18	1
c1coc(CN2Cc3ccccc3-n3nncc3C2)c1	5	.	1	-3	-29	0
CN1C[C@H]2CON(C)[C@H]2C[C@H]1c1cccc(Br)c1	9	3	-8	-3	-6	0
CC(=O)O[C@@H]1/C=C/[C@](C)(O)C[C@@H](C)C/C=C/[C@H]2[C@@H]3O[C@]3(C)[C@@H](C)[C@H]3[C@H](Cc4ccccc4)NC(=O)[C@@]312	-2	39	.	.	.	18*
O=C(NCCN1CCC2(CC1)C(=O)NCN2c1ccccc1)c1cccc2c1-c1ccccc1C2=O	.	.	-4	-3	18	.
COCCCn1c(N)c(C(=O)Nc2sc3c(c2C(=O)OC)CCCC3)c2nc3ccccc3nc21	93*	5	4	-2	1	-4
C=C1C(O)[C@@H]2O[C@]3(CC[C@H](/C=C/C(C)[C@@H]4CC(C)=CC5(O[C@H](C[C@@](C)(O)C(=O)O)CCC5O)O4)O3)CC[C@H]2O[C@@H]1C(O)CC(C)[C@H]1OC2(CCCCO2)CCC1C (stereo partly drawn)	.	93*	.	.	.	.
N#CC(C#N)=Cc1ccc(O)c(O)c1	41	-10	-1	6	-16	3
Cc1cc(N2CCNC[C@H]2C)ccc1N1CCN[C@@H](C)C1	.	.	-6	4	4	.
CC1OC(OC2C(O)CC(OC3C(O)CC(OC4CCC5(C)C(CCC6C5CCC5(C)C(C7=CC(=O)OC7)C(O)CC65O)C4)OC3C)OC2C)CC(O)C1O (stereo not drawn)	12	6	0	1	21	-12
CCOC(=O)[C@]12Cc3cc(Cl)ccc3[C@H]1N(Cc1ccccc1)C(=O)c1cc(OC)ccc12	.	.	-8	-8	11	.
CN(C)C1C(=O)C(C(N)=O)=C(O)C2(O)C(=O)C3=C(O)c4c(O)cccc4C(C)(O)C3CC12 (stereo not drawn)	6	3	.	.	.	17*
CCOC(=O)c1ccc(-[n+]2c(-c3ccccc3)cc(-c3ccccc3)cc2-c2ccccc2)cc1	.	47	.	.	.	.
COC1CCC(OC2CC(C3(C)CCC4(CC(O)C(C)C(C(C)/C=C(\C)C(=O)C(C)CC(C)C(=O)O)O4)O3)OC3(OC(C4OC(O)(CO)C(C)CC4C)CC3C)C2C)OC1C (stereo not drawn)	-19	77*	-6	-6	-39	-6
Cc1ccc(-c2cc(-c3ccc(C)cc3)[n+](-c3ccccc3)c(-c3ccc(C)cc3)c2)cc1	-18	91*	.	.	.	-14
COc1cc(C2c3cc4c(cc3CC3COC(=O)C32)OCO4)cc(OC)c1O (stereo not drawn)	6	48	1	-3	-69	0
CCCCCCCCCCCCCCCC[N+](C)(C)C	-26	62*	4	-6	9	-1
CC(C)(C)NC(=S)N1Cc2ccccc2-n2nncc2C1	-4	.	-5	-5	-13	-2
CCOc1ccc(-c2c(C)n(-c3ccc(OCC)cc3)c3[n+]2CCCCC3)cc1	-13	88*	19*	-9	90*	-8
SMILES	Cardio protect	Gli-Sufu antag	GalR3 antag	SMARCA2 activ	COUP-TFII inh	FXN GAA850 act
O=C(CCc1ccccc1)N1Cc2cc(-c3ccccc3)ccc2-n2nncc2C1	11	.	-7	1	-4	.
CC(=O)OCC12CC(OC(=O)CC(C)C)C(C)=CC1OC1C(O)C(OC(C)=O)C2(C)C12CO2 (stereo not drawn)	0	90*	-5	-11	92*	-15
Cc1nc2ccccc2c(=O)n1-c1ccc(Br)cn1	1	-5	-2	3	-38	-1
COc1ccc2c(C)c(CC(=O)N3C[C@H]4C[C@@H](C3)c3cccc(=O)n3C4)c(=O)oc2c1	2	6	7	-3	-27	-1
CCOC(=O)C(NC(C)=O)C(OC(C)=O)c1cccc(N(CCCl)CCCl)c1 (stereo not drawn)	-2	-1	13*	2	7	-1
O=C1C2CC=CCC2C(=O)N1SC(Cl)(Cl)Cl (stereo not drawn)	.	.	35*	2	15	.
Cc1ncc2n1-c1ccc(Cl)cc1C(c1ccccc1F)=NC2	0	18	0	-6	-39	1
CCOC(=O)[C@]12Cc3cc(C)ccc3[C@H]1N(C)C(=O)c1cc(OC)ccc12	.	.	-6	-6	3	.
C=C1C(=O)O[C@@H]2C[C@@H](C)[C@H]3C=CC(=O)[C@]3(O)C[C@@H]12	2	-3	3	6	-29	14*
COc1cc(/C=C/c2nc3ccccc3c(=O)n2-c2ccccc2O)ccc1O	50*	7	-11	-3	-15	-4
CC(C)(O)/C=C/C(=O)[C@](C)(O)C1[C@H](O)C[C@@]2(C)C3CC=C4C(C[C@H](O)[C@@H](O)C4(C)C)[C@]3(C)C(=O)C[C@]12C (stereo partly drawn)	1	72*	.	.	.	-6
O=c1[nH]c(=O)n(CCC2=CCCCC2)c(O)c1C=NC1CCN(Cc2ccccc2)CC1	-13	12	2	-5	52*	-3
CN(C)C(=O)Oc1ccc(C(=O)c2ccccc2)cc1	-3	-19	-7	7.9*	-15	7
CC(C)(C)n1nnnc1C(C1CC1)N1CCC2(CC1)C(=O)NCN2c1ccccc1 (stereo not drawn)	5	.	-5	-1	-6	.
C[C@H]1[C@H](OC(=O)CCC(=O)NCc2ccc(C(=O)O)cc2)O[C@@H]2O[C@@]3(C)CC[C@H]4[C@H](C)CC[C@@H]1C24OO3	2	89*	.	.	.	-6
CN1CN(c2ccccc2)C2(CCN(CCCSc3ccccc3NC(=O)/C=C/c3ccccc3)CC2)C1=O	1	-4	-5	-7	39*	-13
CCOC(=O)c1cccc(-[n+]2c(-c3ccccc3)cc(-c3ccccc3)cc2-c2ccccc2)c1	-18	33	-6	-6	33	-3
O=C(CSC1c2ccccc2-c2ccccc21)N/N=C/c1ccccc1O	54*	6	-7	-4	14	-5
COc1cc2c3cc1Oc1cc(ccc1O)C[C@@H]1c4c(cc(OC)c(O)c4Oc4cccc(c4)C[C@@H]3N(C)CC2)CC[N+]1(C)C	5	2	-3	1	-4	-1
